# Measured values: paper PMC7862700, “An all-to-all approach to the identification of sequence-specific readers for epigenetic DNA modifications on cytosine”
# Columns and labels:
# Assay in all cases: DAPPL (digital affinity profiling via proximity ligation, sequencing); 10 mM Tris-HCl pH 7.5, 50 mM NaCl, 1 mM DTT, 4% glycerol, room temperature, 30 min; GST-TFs on glutathione beads, 16-mer random dsDNA library, 0.1% formaldehyde crosslink after washing; high values mean tight binding
# FLI1 = target: T1, FLI1 (Homo sapiens, UniProt Q01543 1-452); settings: protein: recombinant; tags: N-terminal GST; dsDNA, one strand shown
# T1 sequence: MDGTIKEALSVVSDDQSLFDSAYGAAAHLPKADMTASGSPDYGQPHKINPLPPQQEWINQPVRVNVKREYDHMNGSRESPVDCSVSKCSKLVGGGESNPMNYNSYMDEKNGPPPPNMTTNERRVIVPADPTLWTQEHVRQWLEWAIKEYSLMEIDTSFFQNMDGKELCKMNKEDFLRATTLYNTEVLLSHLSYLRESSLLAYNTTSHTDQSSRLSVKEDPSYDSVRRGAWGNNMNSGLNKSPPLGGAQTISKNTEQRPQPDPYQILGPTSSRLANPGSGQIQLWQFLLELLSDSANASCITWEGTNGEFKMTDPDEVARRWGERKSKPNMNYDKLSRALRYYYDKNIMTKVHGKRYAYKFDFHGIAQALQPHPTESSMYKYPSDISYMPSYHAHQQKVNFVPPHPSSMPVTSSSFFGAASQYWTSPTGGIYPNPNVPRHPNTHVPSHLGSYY
# Method in brief: (§1)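 Pools of DNA-barcoded human transcription factors, expressed in yeast as GST fusions on glutathione beads and combined with a tag-only sample, were incubated with 200 nmole of a 16-mer random double-stranded DNA library. Incubation took 30 min at room temperature in Tris/NaCl/DTT/glycerol buffer and was followed by washing, 0.1% formaldehyde crosslinking, proximity ligation (BsaI/T4 ligase, 1 h, 37 °C), PCR amplification and sequencing on an Illumina NextSeq500. Binding signal is the ratio of a hexamer's read frequency for a factor to its frequency for the tag-only sample.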
# ELK1 = target: T2, ELK1 (Homo sapiens, UniProt P19419 1-428); settings: protein: recombinant; tags: N-terminal GST; dsDNA, one strand shown
# T2 sequence: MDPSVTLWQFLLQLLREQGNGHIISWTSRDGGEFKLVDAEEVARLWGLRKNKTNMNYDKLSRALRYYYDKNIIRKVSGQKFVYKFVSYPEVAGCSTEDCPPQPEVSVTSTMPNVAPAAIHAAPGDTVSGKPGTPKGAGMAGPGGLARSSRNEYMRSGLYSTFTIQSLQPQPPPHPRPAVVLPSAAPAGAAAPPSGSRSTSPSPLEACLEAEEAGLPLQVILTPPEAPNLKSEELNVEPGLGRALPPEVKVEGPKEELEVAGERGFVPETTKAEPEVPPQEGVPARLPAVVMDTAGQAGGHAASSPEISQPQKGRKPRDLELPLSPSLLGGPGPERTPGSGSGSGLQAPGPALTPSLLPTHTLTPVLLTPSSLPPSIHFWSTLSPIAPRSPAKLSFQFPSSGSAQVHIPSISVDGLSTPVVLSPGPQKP
# Method in brief: as §1
# GABPA = target: T3, GABPA (Homo sapiens, UniProt Q06546 1-454); settings: protein: recombinant; tags: N-terminal GST; dsDNA, one strand shown
# T3 sequence: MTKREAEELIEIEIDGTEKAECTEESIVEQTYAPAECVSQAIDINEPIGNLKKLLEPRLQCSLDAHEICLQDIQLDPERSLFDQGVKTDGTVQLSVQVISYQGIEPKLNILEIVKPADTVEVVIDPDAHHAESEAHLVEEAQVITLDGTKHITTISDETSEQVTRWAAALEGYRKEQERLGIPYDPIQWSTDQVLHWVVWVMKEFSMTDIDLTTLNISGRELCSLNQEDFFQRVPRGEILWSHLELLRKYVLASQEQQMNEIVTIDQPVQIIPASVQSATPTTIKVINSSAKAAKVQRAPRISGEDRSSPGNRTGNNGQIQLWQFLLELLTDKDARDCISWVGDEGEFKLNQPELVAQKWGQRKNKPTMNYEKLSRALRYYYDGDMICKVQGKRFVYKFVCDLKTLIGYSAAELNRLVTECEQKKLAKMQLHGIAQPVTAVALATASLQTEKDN
# Method in brief: as §1
# ERG = target: T4, ERG (Homo sapiens, UniProt P11308 1-479); settings: protein: recombinant; tags: N-terminal GST; dsDNA, one strand shown
# T4 sequence: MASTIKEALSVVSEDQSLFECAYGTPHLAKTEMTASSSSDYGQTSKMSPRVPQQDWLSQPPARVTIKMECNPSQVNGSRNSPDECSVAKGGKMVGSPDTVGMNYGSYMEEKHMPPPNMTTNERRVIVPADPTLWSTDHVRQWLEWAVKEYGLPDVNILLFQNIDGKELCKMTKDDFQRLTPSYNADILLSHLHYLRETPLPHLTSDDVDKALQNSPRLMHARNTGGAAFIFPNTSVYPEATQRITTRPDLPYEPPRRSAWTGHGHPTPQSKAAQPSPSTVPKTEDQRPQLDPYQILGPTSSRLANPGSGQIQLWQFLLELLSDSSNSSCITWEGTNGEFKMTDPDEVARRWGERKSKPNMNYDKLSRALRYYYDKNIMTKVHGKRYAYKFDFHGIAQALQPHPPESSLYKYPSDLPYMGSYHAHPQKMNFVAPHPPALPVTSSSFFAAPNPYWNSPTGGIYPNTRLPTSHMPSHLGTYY
# Method in brief: as §1
# ELF1 = ELF1 (Homo sapiens, UniProt P32519 1-619); settings: protein: recombinant; tags: N-terminal GST; dsDNA, one strand shown
# Sequence of ELF1 (P32519 whole entry): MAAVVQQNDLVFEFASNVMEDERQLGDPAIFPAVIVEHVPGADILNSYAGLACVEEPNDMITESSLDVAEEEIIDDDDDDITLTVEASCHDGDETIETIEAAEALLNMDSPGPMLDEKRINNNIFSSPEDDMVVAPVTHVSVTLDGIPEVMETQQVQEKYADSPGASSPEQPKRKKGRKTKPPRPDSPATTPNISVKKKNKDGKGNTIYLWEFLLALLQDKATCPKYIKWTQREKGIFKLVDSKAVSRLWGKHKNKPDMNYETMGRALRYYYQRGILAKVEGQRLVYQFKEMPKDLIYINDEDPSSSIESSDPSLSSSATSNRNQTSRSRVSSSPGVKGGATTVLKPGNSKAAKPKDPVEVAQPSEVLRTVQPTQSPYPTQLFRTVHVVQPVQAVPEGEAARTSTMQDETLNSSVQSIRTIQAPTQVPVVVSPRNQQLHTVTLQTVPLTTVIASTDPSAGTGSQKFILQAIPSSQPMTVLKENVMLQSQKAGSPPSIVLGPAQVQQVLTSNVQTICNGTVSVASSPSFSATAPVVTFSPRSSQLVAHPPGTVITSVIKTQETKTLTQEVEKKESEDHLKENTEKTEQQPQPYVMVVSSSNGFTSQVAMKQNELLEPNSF
# Method in brief: as §1
# EHF = target: T5, EHF (Homo sapiens, UniProt Q9NZC4 1-300); settings: protein: recombinant; tags: N-terminal GST; dsDNA, one strand shown
# T5 sequence: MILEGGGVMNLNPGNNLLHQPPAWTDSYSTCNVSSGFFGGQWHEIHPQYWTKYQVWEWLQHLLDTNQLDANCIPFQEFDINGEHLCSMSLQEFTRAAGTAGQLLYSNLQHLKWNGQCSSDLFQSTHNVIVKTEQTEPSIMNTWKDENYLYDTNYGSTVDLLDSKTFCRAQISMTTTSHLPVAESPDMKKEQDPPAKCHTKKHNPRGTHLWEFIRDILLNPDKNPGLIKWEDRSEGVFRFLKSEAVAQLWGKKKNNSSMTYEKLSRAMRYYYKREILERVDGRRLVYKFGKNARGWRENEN
# Method in brief: as §1
# SPI1 = SPI1 (Homo sapiens, UniProt P17947 1-270); settings: protein: recombinant; tags: N-terminal GST; dsDNA, one strand shown
# Method in brief: as §1
# SPIB = SPIB (Homo sapiens, UniProt Q01892 1-262); settings: protein: recombinant; tags: N-terminal GST; dsDNA, one strand shown
# Sequence of SPIB (Q01892 whole entry): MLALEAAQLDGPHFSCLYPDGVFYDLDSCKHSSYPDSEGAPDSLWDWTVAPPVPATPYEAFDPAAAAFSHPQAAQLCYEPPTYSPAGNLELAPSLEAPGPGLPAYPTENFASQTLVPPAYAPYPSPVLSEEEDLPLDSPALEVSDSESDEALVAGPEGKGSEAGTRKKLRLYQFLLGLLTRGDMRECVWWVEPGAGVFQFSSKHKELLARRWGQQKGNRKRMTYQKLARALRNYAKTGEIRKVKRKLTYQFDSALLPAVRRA
# Method in brief: as §1
# ELK3 = target: T6, ELK3 (Homo sapiens, UniProt P41970 1-407); settings: protein: recombinant; tags: N-terminal GST; dsDNA, one strand shown
# T6 sequence: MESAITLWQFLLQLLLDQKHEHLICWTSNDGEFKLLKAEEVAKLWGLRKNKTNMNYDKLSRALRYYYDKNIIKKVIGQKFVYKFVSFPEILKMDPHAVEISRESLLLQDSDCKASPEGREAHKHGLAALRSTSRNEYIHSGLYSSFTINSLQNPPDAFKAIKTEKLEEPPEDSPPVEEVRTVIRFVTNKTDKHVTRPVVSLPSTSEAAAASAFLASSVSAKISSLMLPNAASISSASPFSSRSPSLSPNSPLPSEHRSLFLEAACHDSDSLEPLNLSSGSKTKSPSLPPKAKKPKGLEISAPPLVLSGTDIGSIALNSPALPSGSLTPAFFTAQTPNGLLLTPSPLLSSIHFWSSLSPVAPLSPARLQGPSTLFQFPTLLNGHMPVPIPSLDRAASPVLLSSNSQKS
# Method in brief: as §1
# FEV = target: T7, FEV (Homo sapiens, UniProt Q99581 1-238); settings: protein: recombinant; tags: N-terminal GST; dsDNA, one strand shown
# T7 sequence: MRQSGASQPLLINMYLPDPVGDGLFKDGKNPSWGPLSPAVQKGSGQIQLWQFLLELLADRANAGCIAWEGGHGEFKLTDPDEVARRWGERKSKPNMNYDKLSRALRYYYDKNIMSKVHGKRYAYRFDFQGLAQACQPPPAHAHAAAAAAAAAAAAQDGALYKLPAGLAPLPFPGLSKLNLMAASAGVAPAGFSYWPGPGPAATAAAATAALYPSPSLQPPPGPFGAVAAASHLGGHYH
# Method in brief: as §1
# ETV5 = ETV5 (Homo sapiens, UniProt P41161 1-510); settings: protein: recombinant; tags: N-terminal GST; dsDNA, one strand shown
# Sequence of ETV5 (P41161 whole entry): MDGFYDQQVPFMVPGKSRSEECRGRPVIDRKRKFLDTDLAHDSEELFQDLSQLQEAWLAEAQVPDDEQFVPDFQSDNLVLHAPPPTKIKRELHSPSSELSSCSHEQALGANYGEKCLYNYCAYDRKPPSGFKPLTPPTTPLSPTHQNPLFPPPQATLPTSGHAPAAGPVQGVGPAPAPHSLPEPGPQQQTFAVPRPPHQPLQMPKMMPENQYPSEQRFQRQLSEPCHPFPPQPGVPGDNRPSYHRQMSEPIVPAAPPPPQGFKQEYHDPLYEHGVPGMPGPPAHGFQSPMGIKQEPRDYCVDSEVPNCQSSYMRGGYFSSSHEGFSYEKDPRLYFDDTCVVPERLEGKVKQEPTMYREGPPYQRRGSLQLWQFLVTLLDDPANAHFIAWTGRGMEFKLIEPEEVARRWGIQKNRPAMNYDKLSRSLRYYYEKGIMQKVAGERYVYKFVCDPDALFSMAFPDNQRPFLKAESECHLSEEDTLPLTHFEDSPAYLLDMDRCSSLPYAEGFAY
# Method in brief: as §1
# HSF1 = HSF1 (Homo sapiens, UniProt Q00613 1-529); settings: protein: recombinant; tags: N-terminal GST; chain copies: 3; dsDNA, one strand shown
# Sequence of HSF1 (Q00613 whole entry): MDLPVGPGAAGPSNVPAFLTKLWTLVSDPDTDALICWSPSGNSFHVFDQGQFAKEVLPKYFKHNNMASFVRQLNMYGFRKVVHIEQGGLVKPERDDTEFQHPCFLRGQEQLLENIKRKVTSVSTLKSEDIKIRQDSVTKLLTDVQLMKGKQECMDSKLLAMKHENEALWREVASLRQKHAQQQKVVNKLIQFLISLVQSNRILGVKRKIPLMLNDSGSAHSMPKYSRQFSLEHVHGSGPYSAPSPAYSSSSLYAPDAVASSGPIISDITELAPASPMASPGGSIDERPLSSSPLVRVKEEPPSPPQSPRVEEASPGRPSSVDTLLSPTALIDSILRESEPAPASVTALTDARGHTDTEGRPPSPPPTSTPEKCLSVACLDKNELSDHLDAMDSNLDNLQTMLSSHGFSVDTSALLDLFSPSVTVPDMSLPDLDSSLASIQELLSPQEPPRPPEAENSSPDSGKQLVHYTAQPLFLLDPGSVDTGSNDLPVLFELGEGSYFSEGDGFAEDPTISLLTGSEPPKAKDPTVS
# Method in brief: as §1
# SPIC = target: T8, SPIC (Homo sapiens, UniProt Q8N5J4 1-248); settings: protein: recombinant; tags: N-terminal GST; dsDNA, one strand shown
# T8 sequence: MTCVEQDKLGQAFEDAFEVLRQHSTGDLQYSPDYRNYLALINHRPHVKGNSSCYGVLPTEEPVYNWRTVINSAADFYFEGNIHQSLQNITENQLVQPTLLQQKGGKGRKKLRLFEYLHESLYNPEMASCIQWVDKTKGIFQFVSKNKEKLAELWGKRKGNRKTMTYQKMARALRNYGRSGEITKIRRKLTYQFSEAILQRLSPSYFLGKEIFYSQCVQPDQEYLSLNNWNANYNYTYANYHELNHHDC
# Method in brief: as §1
# ELF4 = ELF4 (Homo sapiens, UniProt Q99607 1-663); settings: protein: recombinant; tags: N-terminal GST; dsDNA, one strand shown
# Sequence of ELF4 (Q99607 whole entry): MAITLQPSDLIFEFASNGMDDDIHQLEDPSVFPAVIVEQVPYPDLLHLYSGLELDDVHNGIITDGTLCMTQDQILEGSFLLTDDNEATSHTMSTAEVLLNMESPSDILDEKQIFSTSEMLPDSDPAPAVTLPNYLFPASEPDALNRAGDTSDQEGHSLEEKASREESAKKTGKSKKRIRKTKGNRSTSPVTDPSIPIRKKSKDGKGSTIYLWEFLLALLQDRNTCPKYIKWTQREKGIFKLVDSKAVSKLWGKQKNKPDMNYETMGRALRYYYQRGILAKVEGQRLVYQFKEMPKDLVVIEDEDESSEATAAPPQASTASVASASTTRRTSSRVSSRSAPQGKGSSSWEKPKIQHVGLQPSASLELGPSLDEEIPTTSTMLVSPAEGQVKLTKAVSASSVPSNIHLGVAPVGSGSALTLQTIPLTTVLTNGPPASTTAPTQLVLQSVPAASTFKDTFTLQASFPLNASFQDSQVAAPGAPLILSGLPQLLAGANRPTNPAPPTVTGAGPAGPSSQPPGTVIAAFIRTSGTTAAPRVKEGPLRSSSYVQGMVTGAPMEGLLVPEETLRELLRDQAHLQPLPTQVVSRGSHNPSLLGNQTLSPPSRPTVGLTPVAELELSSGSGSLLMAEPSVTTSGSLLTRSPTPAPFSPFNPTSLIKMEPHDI
# Method in brief: as §1
# ELK4 = target: T9, ELK4 (Homo sapiens, UniProt P28324-2 1-405); settings: protein: recombinant; tags: N-terminal GST; dsDNA, one strand shown
# T9 sequence: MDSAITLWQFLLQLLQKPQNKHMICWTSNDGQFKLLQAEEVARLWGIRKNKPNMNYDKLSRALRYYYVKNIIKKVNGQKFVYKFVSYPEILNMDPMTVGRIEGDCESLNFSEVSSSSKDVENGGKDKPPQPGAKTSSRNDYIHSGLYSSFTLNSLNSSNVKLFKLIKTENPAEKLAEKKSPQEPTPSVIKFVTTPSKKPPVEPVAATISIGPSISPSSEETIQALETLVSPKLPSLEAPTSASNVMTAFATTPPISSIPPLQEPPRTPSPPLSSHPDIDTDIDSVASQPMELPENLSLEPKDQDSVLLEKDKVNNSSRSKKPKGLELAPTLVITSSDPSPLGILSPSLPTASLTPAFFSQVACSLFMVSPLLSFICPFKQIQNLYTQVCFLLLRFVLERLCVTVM
# Method in brief: as §1
# ETV2 = target: T10, ETV2 (Homo sapiens, UniProt O00321 1-342); settings: protein: recombinant; tags: N-terminal GST; dsDNA, one strand shown
# T10 sequence: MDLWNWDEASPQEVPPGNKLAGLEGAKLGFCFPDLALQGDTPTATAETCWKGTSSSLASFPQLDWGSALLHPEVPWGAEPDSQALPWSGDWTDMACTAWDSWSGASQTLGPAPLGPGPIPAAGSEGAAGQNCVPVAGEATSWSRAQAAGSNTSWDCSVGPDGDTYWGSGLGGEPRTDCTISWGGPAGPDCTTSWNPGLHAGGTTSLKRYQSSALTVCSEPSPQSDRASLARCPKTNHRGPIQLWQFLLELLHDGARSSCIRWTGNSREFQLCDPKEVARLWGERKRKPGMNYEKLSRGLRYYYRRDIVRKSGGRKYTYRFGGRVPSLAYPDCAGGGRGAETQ
# Method in brief: as §1
# ELF3 = target: T11, ELF3 (Homo sapiens, UniProt P78545 1-371); settings: protein: recombinant; tags: N-terminal GST; dsDNA, one strand shown
# T11 sequence: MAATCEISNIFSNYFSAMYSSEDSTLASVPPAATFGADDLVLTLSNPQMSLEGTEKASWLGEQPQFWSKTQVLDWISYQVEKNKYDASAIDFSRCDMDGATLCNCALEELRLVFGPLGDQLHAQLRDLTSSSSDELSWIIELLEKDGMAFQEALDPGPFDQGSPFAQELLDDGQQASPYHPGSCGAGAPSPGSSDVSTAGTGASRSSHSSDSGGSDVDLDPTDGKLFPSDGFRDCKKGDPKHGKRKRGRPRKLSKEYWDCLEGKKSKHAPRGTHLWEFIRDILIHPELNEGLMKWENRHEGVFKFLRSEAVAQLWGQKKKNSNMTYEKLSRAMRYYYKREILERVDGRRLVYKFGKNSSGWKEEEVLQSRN
# Method in brief: as §1
# CRX = CRX (Homo sapiens, UniProt O43186 1-299); settings: protein: recombinant; tags: N-terminal GST; dsDNA, one strand shown
# Sequence of CRX (O43186 whole entry): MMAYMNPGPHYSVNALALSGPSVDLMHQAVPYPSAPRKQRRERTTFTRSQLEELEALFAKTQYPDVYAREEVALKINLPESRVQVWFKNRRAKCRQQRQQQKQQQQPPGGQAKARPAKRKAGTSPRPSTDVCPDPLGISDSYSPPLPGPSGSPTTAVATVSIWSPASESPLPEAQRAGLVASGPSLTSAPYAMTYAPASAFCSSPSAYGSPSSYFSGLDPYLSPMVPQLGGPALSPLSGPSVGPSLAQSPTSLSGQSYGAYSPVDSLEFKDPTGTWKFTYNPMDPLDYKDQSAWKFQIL
# Method in brief: as §1
# ETV1 = ETV1 (Homo sapiens, UniProt P50549 1-477); settings: protein: recombinant; tags: N-terminal GST; dsDNA, one strand shown
# Sequence of ETV1 (P50549 whole entry): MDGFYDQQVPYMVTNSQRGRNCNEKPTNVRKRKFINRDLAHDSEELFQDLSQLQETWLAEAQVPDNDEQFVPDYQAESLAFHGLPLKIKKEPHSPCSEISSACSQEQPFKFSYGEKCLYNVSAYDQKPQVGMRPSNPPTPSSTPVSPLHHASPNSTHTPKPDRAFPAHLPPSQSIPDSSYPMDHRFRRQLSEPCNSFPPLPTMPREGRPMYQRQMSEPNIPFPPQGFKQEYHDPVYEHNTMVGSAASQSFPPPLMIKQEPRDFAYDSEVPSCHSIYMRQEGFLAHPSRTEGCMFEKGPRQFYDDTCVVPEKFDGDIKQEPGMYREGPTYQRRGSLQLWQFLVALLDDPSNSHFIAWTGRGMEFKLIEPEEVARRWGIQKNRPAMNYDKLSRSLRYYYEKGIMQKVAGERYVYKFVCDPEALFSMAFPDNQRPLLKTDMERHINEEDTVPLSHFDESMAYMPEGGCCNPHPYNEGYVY
# Method in brief: as §1
sequence,measurement,setting,value
TCCCTT,binding signal,FLI1,"1.63 fold enrichment (6-mer frequency, TF over GST control)"
same,binding signal,ELK1,"1.56 fold enrichment (6-mer frequency, TF over GST control)"
same,binding signal,GABPA,"1.47 fold enrichment (6-mer frequency, TF over GST control)"
same,binding signal,ERG,"1.67 fold enrichment (6-mer frequency, TF over GST control)"
same,binding signal,ELF1,"1.62 fold enrichment (6-mer frequency, TF over GST control)"
same,binding signal,EHF,"1.5 fold enrichment (6-mer frequency, TF over GST control)"
same,binding signal,SPI1,"1.69 fold enrichment (6-mer frequency, TF over GST control)"
same,binding signal,SPIB,"1.61 fold enrichment (6-mer frequency, TF over GST control)"
same,binding signal,ELK3,"1.37 fold enrichment (6-mer frequency, TF over GST control)"
same,binding signal,FEV,"1.51 fold enrichment (6-mer frequency, TF over GST control)"
same,binding signal,ETV5,"1.5 fold enrichment (6-mer frequency, TF over GST control)"
same,binding signal,HSF1,"1.51 fold enrichment (6-mer frequency, TF over GST control)"
same,binding signal,SPIC,"1.66 fold enrichment (6-mer frequency, TF over GST control)"
same,binding signal,ELF4,"1.68 fold enrichment (6-mer frequency, TF over GST control)"
same,binding signal,ELK4,"1.41 fold enrichment (6-mer frequency, TF over GST control)"
same,binding signal,ETV2,"1.32 fold enrichment (6-mer frequency, TF over GST control)"
same,binding signal,ELF3,"1.5 fold enrichment (6-mer frequency, TF over GST control)"
same,binding signal,CRX,"1.69 fold enrichment (6-mer frequency, TF over GST control)"
same,binding signal,ETV1,"1.49 fold enrichment (6-mer frequency, TF over GST control)"
